Results filed as inconclusive are left out. Active and inactive are the calls of the source. Calls follow the shape of the dose curve; as a rule, active = well fitted curve in the direction sought with a large enough effect; inconclusive = small, poorly fitted or top-dose-only effect, or another doubt; inactive = no such curve, though single readings can be large; an effect the other way counts as inactive or inconclusive.

Test [1] addresses Chromobox protein homolog 1 (Homo sapiens) (UniProt P83916). Description: qHTS Validation Assay for Inhibitors of HP1-beta Chromodomain Interactions with Methylated Histone Tails (AID 488953). Also: nearly all actives have a fitted effect of over 50% in size. Also: potency is read from the fitted curve at half-maximal effect. The essentials: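 AlphaScreen proximity signal from streptavidin donor and nickel chelate acceptor beads (final 10 ug/mL) after 30 min dark incubation. Compounds had 30 min at room temperature with preformed complex of 50 nM HP1-beta and 50 nM b-H3(1-18)K9me3 in PBS pH 7.4 with 0.01% Tween-20.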
(In general: qHTS replaces the single test concentration by a dilution series.)

Test [2] deals with Methanococcus maripaludis chaperonin (MmCpn) (UniProt Q6LX38). The test is described as follows: High-Throughput Screening for Modulators of Cytosolic Chaperonin Activity: MmCpn Primary Screen (AID 488978).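 Also: 50 nM MmCpn enzyme hydrolysing 30 µM ATP at 37 °C.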 An outline of the steps: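 MmCpn at 50 nM final was preincubated 5 min at RT with compound. ATP was then added at 30 uM final for 10 min at 37 C. ADP formed was detected by Transcreener HTRF (665/590 nm).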

In test [3] the target is Transient receptor potential cation channel subfamily V member 1 (Homo sapiens) (UniProt Q8NER1). Description: HTS Assay for Compounds that Act as Enhancers of the Vanilloid Receptor 1 (AID 488979). The essentials: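 TRPV1-expressing cells loaded with Fluo-8 calcium dye; compounds added and calcium influx read kinetically for 3 min (agonist phase), then capsaicin at EC20 added and read 2 min more for enhancement. Fluorescence ex 480/em 520 nm.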

Test [4] has as its target Thyrotropin receptor (Homo sapiens) (UniProt P16473). The test is described as follows: qHTS Assay for Antagonists of the Thyroid Stimulating Hormone Receptor (AID 488980). Also: series mostly up to about 58 µM. The essentials:
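TSHR-transfected HEK293 cells (2000/well) in HEPES-buffered HBSS with 70 uM RO 20-1724 were stimulated with 4 nM TSH (EC80, final) in the presence of compound. cAMP was measured by HTRF competition after lysis and 30 min at RT.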

Test [5] deals with D(1A) dopamine receptor (Homo sapiens) (UniProt P21728). The test is described as follows: HTS Assay for Allosteric Agonists of the Human D1 Dopamine Receptor: Primary Screen for Agonists (AID 488981). An outline of the steps:
(§1)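 Tetracycline-induced HEK293 T-REx cells force-coupled to calcium signalling were incubated overnight at 30 C and dye-loaded at room temperature. Calcium flux over 180 s after compound addition flagged agonists; a further 180 s read after EC20 dopamine flagged potentiators.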

Test [6] shares this target. The test is described as follows: HTS Assay for Allosteric Agonists of the Human D1 Dopamine Receptor: Primary Screen for Potentiators (AID 488982). Also: potency is read from the fitted curve at half-maximal effect. The essentials:
as §1

The target is the same in test [7]. Description: HTS Assay for Allosteric Agonists of the Human D1 Dopamine Receptor: Primary Screen for Antagonists (AID 488983).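 Also: calcium flux response to an EC80 dopamine challenge measured with no-wash dye; nearly all actives have a fitted effect of over 65% in size.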 An outline of the steps:
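Calcium-flux read-out in inducible HEK293 T-REx cells expressing D1, dye-loaded 30–90 min at room temperature. Kinetic reads: 180 s after compound (agonist phase), then 180 s after an EC80 dopamine challenge.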

Test [8] concerns the target ATP-dependent 6-phosphofructokinase (Trypanosoma brucei brucei) (UniProt O15648). The test is described as follows: qHTS Assay to Find Inhibitors of T. brucei phosphofructokinase: hit validation (AID 492961).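 Also: luminescence reports ADP formed as PFK phosphorylates fructose-6-phosphate with ATP; series mostly up to about 51 µM.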 An outline of the steps: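 Percent activity derived from corrected luminescence, normalized between 0x and 1x enzyme controls, then fitted to concentration-response curves. Conditions: 1.25 nM PFK, 0.1 mM ATP, 0.5 mM F6P, 45 min RT.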

The nature of test [9]: Validation screen for small molecules that induce genotoxicity in human embryonic kidney (HEK293T) cells expressing luciferase-tagged ELG1 (AID 493106). The essentials: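 ELG1-luciferase reporter readout (ONE-Glo, 30 min, room temperature) after 16 hr compound treatment at 37 °C of HEK293T cells at 2,000 per well. Rising luminescence flags genotoxic stress.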
In test [10] the target is ATPase family AAA domain-containing protein 5 (Homo sapiens) (UniProt Q96QE3). The test is described as follows: Validation screen for small molecules that inhibit ELG1-dependent DNA repair in human embryonic kidney (HEK293T) cells expressing luciferase-tagged ELG1 (AID 493107).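 Also: series mostly up to about 46 µM; inhibitors lower the ELG1-luciferase luminescence signal; nearly all actives have a fitted effect of over 70% in size.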 An outline of the steps: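 Luciferase read-out, ONE-Glo, 30 min at room temperature, follows 16 h co-exposure at 37 C of compound and the DNA-damaging agent 5-fluorouridine. Cells: HEK293T with ELG1-luciferase fusion, 2,000 per well, DMSO as vehicle.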
Chain of ATPase family AAA domain-containing protein 5 (Homo sapiens) (Q96QE3 whole entry, looked up, the tested form may be a part): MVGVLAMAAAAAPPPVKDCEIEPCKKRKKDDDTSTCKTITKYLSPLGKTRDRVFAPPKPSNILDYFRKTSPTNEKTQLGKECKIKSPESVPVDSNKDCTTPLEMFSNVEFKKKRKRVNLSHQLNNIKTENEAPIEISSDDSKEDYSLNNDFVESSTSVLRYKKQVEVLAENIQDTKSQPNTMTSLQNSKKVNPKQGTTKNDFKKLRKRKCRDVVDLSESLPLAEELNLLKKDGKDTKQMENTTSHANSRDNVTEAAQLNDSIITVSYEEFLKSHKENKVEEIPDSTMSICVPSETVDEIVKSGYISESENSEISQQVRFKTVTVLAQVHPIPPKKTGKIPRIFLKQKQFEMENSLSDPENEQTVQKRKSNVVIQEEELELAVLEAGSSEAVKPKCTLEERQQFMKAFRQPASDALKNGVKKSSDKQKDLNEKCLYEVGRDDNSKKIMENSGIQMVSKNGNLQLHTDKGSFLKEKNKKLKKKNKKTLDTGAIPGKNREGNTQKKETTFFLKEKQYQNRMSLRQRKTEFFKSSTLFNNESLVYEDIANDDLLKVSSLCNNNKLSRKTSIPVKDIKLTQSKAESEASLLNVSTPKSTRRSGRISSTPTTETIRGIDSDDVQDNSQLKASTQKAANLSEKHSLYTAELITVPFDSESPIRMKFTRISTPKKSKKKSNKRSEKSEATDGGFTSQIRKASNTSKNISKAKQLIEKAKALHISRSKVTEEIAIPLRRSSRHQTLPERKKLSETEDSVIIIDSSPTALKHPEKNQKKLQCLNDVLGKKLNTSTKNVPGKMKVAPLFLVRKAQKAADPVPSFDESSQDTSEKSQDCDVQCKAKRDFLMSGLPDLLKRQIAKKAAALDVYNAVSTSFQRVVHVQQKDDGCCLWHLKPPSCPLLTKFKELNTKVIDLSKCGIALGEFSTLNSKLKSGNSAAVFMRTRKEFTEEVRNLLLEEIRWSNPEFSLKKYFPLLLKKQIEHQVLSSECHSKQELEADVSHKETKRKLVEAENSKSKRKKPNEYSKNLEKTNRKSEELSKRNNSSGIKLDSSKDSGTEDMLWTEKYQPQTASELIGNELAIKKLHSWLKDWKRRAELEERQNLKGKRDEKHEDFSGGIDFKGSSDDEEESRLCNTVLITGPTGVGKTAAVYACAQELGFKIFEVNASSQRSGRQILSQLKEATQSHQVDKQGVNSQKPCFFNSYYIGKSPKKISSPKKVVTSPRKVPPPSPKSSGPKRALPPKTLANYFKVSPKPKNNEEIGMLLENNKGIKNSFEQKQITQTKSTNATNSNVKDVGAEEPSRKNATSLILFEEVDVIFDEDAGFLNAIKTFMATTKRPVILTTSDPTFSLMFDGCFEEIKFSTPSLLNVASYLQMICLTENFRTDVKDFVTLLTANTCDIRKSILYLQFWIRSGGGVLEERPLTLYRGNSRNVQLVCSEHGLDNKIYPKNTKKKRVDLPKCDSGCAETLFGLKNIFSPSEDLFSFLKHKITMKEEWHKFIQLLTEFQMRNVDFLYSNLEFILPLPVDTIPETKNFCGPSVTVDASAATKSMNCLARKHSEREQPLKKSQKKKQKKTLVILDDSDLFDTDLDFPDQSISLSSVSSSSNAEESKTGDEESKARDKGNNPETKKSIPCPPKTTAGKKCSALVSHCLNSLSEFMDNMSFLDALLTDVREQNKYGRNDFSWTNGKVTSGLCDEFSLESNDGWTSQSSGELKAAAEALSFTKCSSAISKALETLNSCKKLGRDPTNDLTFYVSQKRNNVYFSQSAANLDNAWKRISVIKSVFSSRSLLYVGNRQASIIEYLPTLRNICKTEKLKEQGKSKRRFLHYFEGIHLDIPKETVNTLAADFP

Chain of Chromobox protein homolog 1 (Homo sapiens) (P83916 whole entry, looked up): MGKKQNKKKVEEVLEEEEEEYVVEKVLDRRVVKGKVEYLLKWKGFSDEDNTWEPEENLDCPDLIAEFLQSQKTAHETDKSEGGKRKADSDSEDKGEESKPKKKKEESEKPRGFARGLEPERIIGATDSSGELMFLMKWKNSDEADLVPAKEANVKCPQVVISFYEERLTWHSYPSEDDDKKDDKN
Chain of Methanococcus maripaludis chaperonin (MmCpn) (Q6LX38 1-543): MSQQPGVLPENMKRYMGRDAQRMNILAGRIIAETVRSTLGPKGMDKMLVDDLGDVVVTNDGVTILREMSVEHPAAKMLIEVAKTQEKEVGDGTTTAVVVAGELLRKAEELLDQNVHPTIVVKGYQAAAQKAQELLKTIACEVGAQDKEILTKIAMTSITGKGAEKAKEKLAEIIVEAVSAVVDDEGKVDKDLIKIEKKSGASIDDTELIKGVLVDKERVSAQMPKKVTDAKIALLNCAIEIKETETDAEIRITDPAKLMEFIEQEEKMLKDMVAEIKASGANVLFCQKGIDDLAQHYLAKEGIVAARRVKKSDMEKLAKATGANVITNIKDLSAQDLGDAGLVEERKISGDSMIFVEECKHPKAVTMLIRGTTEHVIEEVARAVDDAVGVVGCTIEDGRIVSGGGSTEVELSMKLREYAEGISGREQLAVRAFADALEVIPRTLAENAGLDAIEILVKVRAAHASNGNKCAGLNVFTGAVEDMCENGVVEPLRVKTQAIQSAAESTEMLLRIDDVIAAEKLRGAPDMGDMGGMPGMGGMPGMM
Chain of Transient receptor potential cation channel subfamily V member 1 (Homo sapiens) (Q8NER1 whole entry, looked up): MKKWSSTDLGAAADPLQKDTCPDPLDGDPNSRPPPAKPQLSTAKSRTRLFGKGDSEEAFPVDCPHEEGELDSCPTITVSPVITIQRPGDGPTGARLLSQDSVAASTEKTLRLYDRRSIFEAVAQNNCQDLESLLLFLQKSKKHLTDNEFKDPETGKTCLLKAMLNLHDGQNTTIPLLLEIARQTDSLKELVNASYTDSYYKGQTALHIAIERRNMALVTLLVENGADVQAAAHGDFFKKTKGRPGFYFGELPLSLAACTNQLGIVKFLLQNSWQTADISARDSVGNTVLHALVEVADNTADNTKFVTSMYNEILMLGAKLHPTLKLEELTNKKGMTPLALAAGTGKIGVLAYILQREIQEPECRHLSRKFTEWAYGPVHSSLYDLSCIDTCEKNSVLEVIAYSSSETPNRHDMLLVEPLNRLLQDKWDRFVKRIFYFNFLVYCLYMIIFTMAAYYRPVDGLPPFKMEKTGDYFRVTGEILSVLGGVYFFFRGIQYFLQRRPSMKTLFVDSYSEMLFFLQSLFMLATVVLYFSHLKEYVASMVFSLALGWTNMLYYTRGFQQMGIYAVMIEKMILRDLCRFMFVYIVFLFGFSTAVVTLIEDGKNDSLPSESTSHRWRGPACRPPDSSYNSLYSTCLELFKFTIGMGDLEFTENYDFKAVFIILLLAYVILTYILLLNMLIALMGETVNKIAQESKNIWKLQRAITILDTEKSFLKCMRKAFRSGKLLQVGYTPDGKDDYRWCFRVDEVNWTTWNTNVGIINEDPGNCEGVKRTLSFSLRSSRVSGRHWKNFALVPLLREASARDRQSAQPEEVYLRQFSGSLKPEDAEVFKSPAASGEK
Chain of D(1A) dopamine receptor (Homo sapiens) (P21728 whole entry, looked up): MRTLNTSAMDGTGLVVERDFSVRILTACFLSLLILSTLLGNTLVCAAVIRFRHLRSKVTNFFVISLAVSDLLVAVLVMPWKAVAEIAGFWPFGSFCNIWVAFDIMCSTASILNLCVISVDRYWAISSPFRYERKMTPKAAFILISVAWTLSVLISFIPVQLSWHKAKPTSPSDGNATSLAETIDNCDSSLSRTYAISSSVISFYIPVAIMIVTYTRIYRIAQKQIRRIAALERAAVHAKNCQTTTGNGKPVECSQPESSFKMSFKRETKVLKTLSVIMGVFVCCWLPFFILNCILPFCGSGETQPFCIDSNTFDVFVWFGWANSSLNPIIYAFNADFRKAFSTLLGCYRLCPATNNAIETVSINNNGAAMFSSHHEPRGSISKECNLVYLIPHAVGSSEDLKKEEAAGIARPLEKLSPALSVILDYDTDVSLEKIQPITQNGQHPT
Chain of Thyrotropin receptor (Homo sapiens) (P16473 whole entry, looked up): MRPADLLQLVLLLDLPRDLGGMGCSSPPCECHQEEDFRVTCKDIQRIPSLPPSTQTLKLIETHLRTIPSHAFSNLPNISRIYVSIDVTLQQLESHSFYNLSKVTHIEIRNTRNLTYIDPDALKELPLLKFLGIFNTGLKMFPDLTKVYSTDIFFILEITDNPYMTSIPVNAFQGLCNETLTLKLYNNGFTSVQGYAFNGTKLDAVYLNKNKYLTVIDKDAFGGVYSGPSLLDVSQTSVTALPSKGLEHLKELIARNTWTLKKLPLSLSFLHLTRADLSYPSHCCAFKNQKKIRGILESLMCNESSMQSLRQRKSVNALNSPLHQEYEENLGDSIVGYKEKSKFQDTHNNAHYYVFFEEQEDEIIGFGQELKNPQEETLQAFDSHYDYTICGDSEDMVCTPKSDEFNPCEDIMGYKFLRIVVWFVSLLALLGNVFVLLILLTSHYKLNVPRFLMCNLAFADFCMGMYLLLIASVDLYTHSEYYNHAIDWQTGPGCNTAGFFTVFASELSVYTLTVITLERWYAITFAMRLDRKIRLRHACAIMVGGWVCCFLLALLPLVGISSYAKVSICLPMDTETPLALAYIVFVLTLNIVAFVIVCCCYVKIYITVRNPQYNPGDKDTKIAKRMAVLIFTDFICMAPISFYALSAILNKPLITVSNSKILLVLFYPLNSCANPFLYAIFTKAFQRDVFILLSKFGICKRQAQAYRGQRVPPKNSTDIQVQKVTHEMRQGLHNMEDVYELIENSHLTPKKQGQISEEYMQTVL

In the case of `CC(C)NNC(=O)c1ccncc1`, the Potency entry in test [1], in test [5], in test [6], in test [7] and in [9] was “inactive” in each case. Also, the outcome in test [2], in test [3], in test [4] and in test [8] was inactive.
Regarding `O=C(CCNNC(=O)c1ccncc1)NCc1ccccc1`, the Potency result in [1], in test [5], in [6], in test [7], in test [9] and in test [10] was “inactive” each time. Also, the outcome in [2], in test [3], in test [4] and in test [8] was inactive.
Consider `CCN1CCC[C@H]1CNC(=O)c1c(O)c(Cl)cc(Cl)c1OC`, for which the Potency entry in test [1], in test [5], in test [6], in [7], in [9] and in test [10] was “inactive” each time. Moreover, the result in test [2], in test [3] and in test [8] was inactive.
Take `CC(C)NCC(O)c1cc(O)cc(O)c1` (stereo not drawn): the Potency result in test [1], in [5], in test [6], in test [9] and in test [10] was “inactive” each time. The outcome in test [2], in [3] and in [4] was inactive.
With `CCN(CC)CC(=O)Nc1c(C)cccc1C`, the Potency result in test [1], in test [5], in test [6], in [7], in test [9] and in [10] was “inactive” each time. Moreover, the call in test [2], in test [3] and in test [4] was inactive.
On to `COCCc1ccc(OCC(O)CNC(C)C)cc1` (stereo not drawn), for which the Potency entry in test [1], in test [5], in test [6], in test [7], in test [9] and in test [10] was “inactive” in each case. In addition, the call in test [2], in test [3] and in [4] was inactive.
With `NCCCNCCSP(=O)(O)O`, the Potency entry in test [1], in [5], in [6], in [7], in test [9] and in test [10] was “inactive” each time. Moreover, the outcome in [2], in test [3], in [4] and in [8] was inactive.
For the compound `CC(C)[N+](C)(CCOC(=O)C1c2ccccc2Oc2ccccc21)C(C)C`, the Potency result in test [1], in test [5], in test [6], in [7] and in [9] was “inactive” throughout. Besides, the call in [2], in [3], in test [4] and in test [8] was inactive.
Take `C=CCc1ccccc1OCC(O)CNC(C)C` (stereo not drawn): the Potency entry in test [1], in test [5], in test [6], in test [9] and in [10] was “inactive” each time. The outcome in test [2], in test [3] and in [4] was inactive.
As for `O=C(O)CCCCCCCC(=O)O`, the Potency result in [1], in test [5], in test [6], in [7], in [9] and in [10] was “inactive” in each case. The compound was called inactive in test [2], in test [3] and in [4].
Consider `C[N+](C)(C)CCOC(=O)CCC(=O)OCC[N+](C)(C)C`, for which the Potency result in [1], in test [5], in [6], in [9] and in test [10] was “inactive” throughout. Moreover, the call in test [2], in test [3], in [4] and in test [8] was inactive.
With `CCCCCN(CCCCC)C(=O)C(CCC(=O)O)NC(=O)c1ccc(Cl)c(Cl)c1` (stereo not drawn), the Potency result in [1], in test [9] and in test [10] was “inactive” each time. Besides, the compound was called inactive in [2] and in [3].
Take `NC1=NCC2c3ccccc3Cc3ccccc3N12` (stereo not drawn): the Potency entry in test [1], in [5], in [6] and in test [9] was “inactive” in each case. Besides, the outcome in test [2] and in test [8] was inactive.
As for `NC(=O)c1cn(Cc2c(F)cccc2F)nn1`, the Potency in test [1] was 6 nM (active). Further, the compound was classed as inactive in [2] and in test [8]. Moreover, the Potency entry in [5], in test [6], in test [9] and in test [10] was “inactive” each time.
As to `CNC1(C)C2CCC(C2)C1(C)C` (stereo not drawn), the Potency result in test [1], in test [5], in [6] and in test [9] was “inactive” each time. In addition, the result in test [2] and in test [3] was inactive.
As for `CCCCNc1c(C(=O)OCC)c(C)nc2c1cnn2CC`, the Potency result in test [1], in [5], in test [6] and in test [9] was “inactive” each time. Moreover, the outcome in test [2] and in test [3] was inactive.
Regarding `NC(N)=N/N=C/c1c(Cl)cccc1Cl`, the Potency result in test [1], in [5], in test [9] and in [10] was “inactive” throughout. The outcome in test [2], in [3] and in [8] was inactive.
As for `CCN(Cc1ccncc1)C(=O)C(CO)c1ccccc1` (stereo not drawn), the Potency result in [1], in [5], in test [6], in [9] and in [10] was “inactive” each time. Besides, the compound was classed as inactive in [2] and in [3].
On to `Cc1nc2sccn2c(=O)c1CCN1CCC(=C(c2ccc(F)cc2)c2ccc(F)cc2)CC1`, for which the Potency in test [1] was 44700 nM (active). Besides, the result in [2], in test [3] and in [8] was inactive. In addition, the Potency entry in test [5], in test [6] and in test [9] was “inactive” in each case.
As to `CSc1ccc(C(=O)c2[nH]c(=O)[nH]c2C)cc1`, the Potency entry in [1], in test [5] and in [9] was “inactive” each time. Also, the result in [2], in test [3] and in [8] was inactive. Further, the Potency in [6] is 2310 nM (active).
As to `CN(C)CCN(Cc1cccs1)c1ccccn1`, the Potency entry in [1], in [5], in test [6], in test [7] and in [9] was “inactive” in each case. Further, the call in [2], in test [4] and in test [8] was inactive.
In the case of `CN1C(=O)CC[C@H]1c1cccnc1`, the Potency result in test [1], in test [5], in test [6], in test [7] and in test [9] was “inactive” each time. Moreover, the call in [2] was inactive.
Regarding `O=C(O)CN(CCN(CC(=O)O)CC(=O)O)CCN(CC(=O)O)CC(=O)O`, the Potency entry in [1], in [5], in [6], in [7], in test [9] and in [10] was “inactive” in each case. The call in [2] and in test [3] was inactive.
Turning to `CCCN(CCC)C(=O)C(CCC(=O)O)NC(=O)c1ccccc1` (stereo not drawn), the Potency entry in test [1], in test [5], in [6], in [9] and in test [10] was “inactive” each time. Moreover, the result in [2] and in test [3] was inactive.
With `NC(=O)N1c2ccccc2C=Cc2ccccc21`, the Potency entry in [1], in [5], in [6], in test [7], in test [9] and in test [10] was “inactive” throughout. Besides, the call in test [2] and in [3] was inactive.
For the compound `COCCCC/C(=N\OCCN)c1ccc(C(F)(F)F)cc1`, the Potency entry in test [1], in test [6], in [7], in [9] and in test [10] was “inactive” in each case. The compound was classed as inactive in test [2] and in test [4].
Take `COc1ccc(CN(CCN(C)C)c2ccccn2)cc1`: the Potency result in test [1], in test [5], in test [6], in test [7] and in test [9] was “inactive” throughout. Further, the result in [2] and in test [3] was inactive.

The record behind these values is PubChem BioAssay (NCATS).
